# Laboratory results published in PubChem BioAssay (NCATS).
# Values without a mark were called inactive. Records with an inconclusive call do not appear. The source made the active and inactive calls. Unless noted, the call rests on the fitted dose curve; in most records, active means well fitted curve in either direction with a large enough effect (not every such curve was filed as active); inconclusive means small, poorly fitted or top-dose-only effect, or another doubt; inactive means flat fitted curve, though single readings scatter.
# Key:
# [1] = AP1 Signaling Pathway (AID 357); conditions: ME-180 AP-1-bla reporter, EGF-induced, beta-lactamase ratio, 5 h; at 17.2 µM (top of the series) unless noted;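 further: ME-180 reporter cells stimulated with EGF at its EC50 level; on the % scale 0 is the no-effect control and ±100 the full control effect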
# Summary of the method: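 Read-out was the 460nm/530nm emission ratio (excitation 405nm) after CCF4 loading for 2.5 hours at room temperature. Cells carried an AP-1-driven beta-lactamase reporter, were stimulated with EC50 EGF plus compound for 5 hours, and AC50 values came from titrations.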
# [2] = Stat Signaling Pathway (AID 446); conditions: ME-180 SIE beta-lactamase reporter, IL-6 stimulated, 5 h; at 17.2 µM (top of the series) unless noted;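 further: ME-180 cervical cancer cells given 40 pM IL-6 alongside compound; SIE-controlled beta-lactamase reporter measured as 460/530 nm FRET emission ratio; on the % scale 0 is the no-effect control and ±100 the full control effect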
# Summary of the method: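 Compound effects on IL-6-induced STAT reporter activity were measured in ME-180 cells. After overnight culture, cells were co-treated with 40 pM IL-6 for 5 hrs before beta-lactamase substrate loading at room temperature.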
# [3] = biological target: Glucocorticoid receptor (Homo sapiens) (UniProt P04150); experiment: GR-GFP Redistribution (AID 450;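 active means compounds whose dose series gives a full or clear partial fitted curve of increased nuclear translocation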; further: potency means the concentration at half of the fitted maximal effect)
# [4] = biological target: Glucocorticoid receptor (Homo sapiens) (UniProt P04150); experiment: GR-EFC Redistribution (AID 451; calls by dose curve; further: potency means the concentration at half of the fitted maximal effect); conditions: CHO-K1 GR-EFC translocation, beta-gal luminescence, 2 h
# Summary of the method: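 CHO-K1 cells stably expressing nuclear-localized β-gal enzyme acceptor and GR fused C-terminally to the enzyme donor fragment; ligand-driven nuclear translocation restores β-gal by complementation. Compounds titrated up to 46 uM final, 2 h at 37 °C; luminescence read.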
# [5] = biological target: Mitogen-activated protein kinase 10 (Mus musculus) (UniProt Q61831); experiment: JNK3 AlphaScreen Assay (AID 530);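 further: kinase came from lysate of stimulated human HepG2 cells; signal reports phosphorylation of biotinylated GST-cJun 1-79 at Ser73 with 10 µM ATP; on the % scale 0 is the no-effect control and ±100 the full control effect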
# Summary of the method: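 Biotinylated GST-cJun(1-79) served as substrate for JNK3 in HepG2 lysates stimulated with IL-1beta and TNF-alpha. ATP was 10 uM final, pH 7.6. Ser73 phosphorylation was quantified by AlphaScreen (680 nm excitation).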
# [6] = Confirmation and Secondary Assay for Modulators of Hemoglobin Beta Chain Splicing at IVS2 654 locus (AID 910; active means well fitted activation curve with a large enough effect;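 further: per-well total GFP intensity by laser scanning cytometry after 2-day treatment; % of control where 0% means no effect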)
# Summary of the method: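 HeLa cells stably carrying EGFP interrupted by mutant beta-globin IVS2-654 intron (CMV-driven) were treated with compound for 2 days at 37C; corrected splicing was scored as total peak GFP intensity per well (488 nm excitation, 500-520 nm emission).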
# [7] = Confirmation and Secondary Assay for Modulators of Hemoglobin Beta Chain Splicing at IVS2 705 locus (AID 930; active means well fitted activation curve with a large enough effect;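 further: HeLa cells stably expressing the EGFP-705 splicing reporter; GFP fluorescence per well restored by corrected splicing of the IVS2-705 intron in EGFP; % of control where 0% means no effect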)
# Summary of the method: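 HeLa IVS2-705 EGFP reporter cells, 500/well, compound 2 d at 37C; correct splicing yields fluorescent EGFP. Control: 500 nM antisense PNA. Read-out: total peak GFP intensity.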
# [8] = qHTS Assay for Identification of Small Molecule Agonists for Hypoxia Response Element Signaling Pathway (AID 914; active means well fitted activation curve with a large enough effect in the signal ratio, with a control signal flat, not every such curve was filed as active; the % refers to the signal ratio; further: potency means the concentration at half of the fitted maximal effect; on activation: % of control where 0% means no effect); conditions: ME-180 (cervical carcinoma) HRE-bla reporter, beta-lactamase ratio, CoCl2, 17 h; activation: stronger effect = higher value
# Summary of the method: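 HRE-bla ME-180 assay for agonist-like enhancement of an EC50 CoCl2 stimulus: 17 h at 37 degrees Celsius, CCF4 for 2.5 h, ratiometric 460/530 nm signal converted to %Activity and fitted to AC50.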
# Glucocorticoid receptor (Homo sapiens), sequence (P04150 whole entry, looked up, the tested form may be a part): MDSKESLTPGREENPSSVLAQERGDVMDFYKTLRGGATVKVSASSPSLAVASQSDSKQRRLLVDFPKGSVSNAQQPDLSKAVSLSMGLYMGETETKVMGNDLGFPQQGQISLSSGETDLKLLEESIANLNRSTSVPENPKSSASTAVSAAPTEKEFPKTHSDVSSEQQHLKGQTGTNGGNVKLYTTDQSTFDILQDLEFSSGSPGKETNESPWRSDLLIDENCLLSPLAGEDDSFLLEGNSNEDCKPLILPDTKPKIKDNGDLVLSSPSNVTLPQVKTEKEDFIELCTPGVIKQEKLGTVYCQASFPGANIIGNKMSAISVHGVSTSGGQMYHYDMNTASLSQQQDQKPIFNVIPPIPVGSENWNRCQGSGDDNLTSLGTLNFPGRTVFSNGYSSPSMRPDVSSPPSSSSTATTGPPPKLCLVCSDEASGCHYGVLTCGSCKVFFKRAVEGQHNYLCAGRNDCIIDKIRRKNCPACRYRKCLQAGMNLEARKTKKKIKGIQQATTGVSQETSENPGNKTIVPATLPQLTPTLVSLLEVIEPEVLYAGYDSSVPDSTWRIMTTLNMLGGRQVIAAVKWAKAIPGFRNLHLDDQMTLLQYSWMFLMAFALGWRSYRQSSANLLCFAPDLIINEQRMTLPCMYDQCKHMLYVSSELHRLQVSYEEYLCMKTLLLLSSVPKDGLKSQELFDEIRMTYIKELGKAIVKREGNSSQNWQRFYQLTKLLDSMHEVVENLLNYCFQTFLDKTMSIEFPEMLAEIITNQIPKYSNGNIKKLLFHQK
compound,measurement,setting,value
Cc1cccc(CNc2ccnc(-c3ccc(N(C)C)cc3)n2)c1,"activity change, negative = inhibition",[1],-16% [at 7.69 µM]
same,"activity, negative = inhibition",[2],-22.6% [at 7.69 µM]
same,Potency,[3],> 46 µM
same,Potency,[4],> 46 µM
same,Potency,[5],inactive
same,Potency,[6],inactive
same,Potency,[7],inactive
Clc1ccccc1CSc1nnc(-c2ccco2)c(-c2ccco2)n1,"activity change, negative = inhibition",[1],10.8%
same,Potency,[3],> 20.6 µM
CCOC(=O)C1=C(CSc2nc3c(cc2C#N)CN(C)CC3)OC(N)=C(C#N)C1c1ccccc1 (configuration not stated),"activity change, negative = inhibition",[1],-2.2%
same,Potency,[3],> 20.6 µM
Cc1ccnc(N2CCN(c3cc(C)c(C#N)c4nc5ccccc5n34)CC2)c1,"activity change, negative = inhibition",[1],22.1%
same,Potency,[3],> 20.6 µM
CC1CCN(c2oc(-c3ccccc3Cl)nc2C#N)CC1,"activity change, negative = inhibition",[1],-14%
same,Potency,[3],> 20.6 µM
Fc1ccc2[nH]c3c(N4CCSCC4)ncnc3c2c1,"activity change, negative = inhibition",[1],-16.7%
same,Potency,[3],> 20.6 µM
COc1cccc(-c2nc(NCC3CCCO3)c3ccccc3n2)c1O (configuration not stated),"activity change, negative = inhibition",[1],-22.6%
same,Potency,[3],> 20.6 µM
N#CC(C#N)C(c1ccsc1)c1c(-c2ccccc2)[nH][nH]c1=O (configuration not stated),"activity change, negative = inhibition",[1],-20.2%
same,Potency,[3],> 20.6 µM
C=CCOn1c(=O)c(-c2ccc(OC)cc2)[n+]([O-])c2ccccc21,"activity change, negative = inhibition",[1],-22.9%
same,Potency,[3],> 20.6 µM
CCOC(=O)c1ccc(N=Cc2nc(-c3ccccc3)oc2OC(C)=O)cc1,"activity change, negative = inhibition",[1],-16.3%
same,Potency,[3],> 20.6 µM
CCOC(=O)NC(Nc1sc2c(c1C(=O)OC)CCN(C)C2)(C(F)(F)F)C(F)(F)F,"activity change, negative = inhibition",[1],12.1%
same,Potency,[3],> 20.6 µM
Cc1cc(C)n(CC(=O)N2c3ccccc3Sc3ccccc32)n1,"activity change, negative = inhibition",[1],-8.25%
same,Potency,[3],> 20.6 µM
CC(C)N1CC=C2C(C#N)=C(N)C(C#N)(C#N)C(c3ccccc3)C2C1 (configuration not stated),"activity change, negative = inhibition",[1],26.3%
same,Potency,[3],> 20.6 µM
Cc1c([C@H]2[C@@H](CC#N)C2(C)C)c2ccccc2n1C,"activity change, negative = inhibition",[1],-11.6%
same,Potency,[3],> 20.6 µM
CCOC(=O)c1[nH]c2ccc(OC)cc2c1NC(=O)CCN1CCC(C)CC1,"activity change, negative = inhibition",[1],8.62%
same,"activity, negative = inhibition",[2],8.76%
same,Potency,[3],> 20.6 µM
same,activation,[8],-29.8%
c1ccc(CN2CCN(c3ncnc4c3[nH]c3ccccc34)CC2)cc1,"activity change, negative = inhibition",[1],-15.1%
same,Potency,[3],> 20.6 µM
Cc1ccc2[nH]c3c(N4CCCCCC4)ncnc3c2c1,"activity change, negative = inhibition",[1],-20.6%
same,Potency,[3],> 20.6 µM
Oc1ccccc1-c1nc(NCc2ccco2)c2ccccc2n1,"activity change, negative = inhibition",[1],19.5%
same,Potency,[3],> 20.6 µM
CCOC(=O)CSc1nnc2n(Cc3ccccc3)c(=O)c3c4c(sc3n12)CCC4,"activity change, negative = inhibition",[1],-11.8%
same,Potency,[3],> 20.6 µM
Cc1nn(-c2ccccc2)c2c1C(c1ccc(F)cc1F)C(C#N)=C(N)O2 (configuration not stated),"activity change, negative = inhibition",[1],4.8%
same,Potency,[3],> 20.6 µM
CCCCCCc1cc2cc(-c3nnc(-c4ccccc4O)o3)c(=O)oc2cc1O,"activity change, negative = inhibition",[1],-3.45%
same,"activity, negative = inhibition",[2],73.1% [activator] (active)
same,Potency,[8],3.16 µM (active)
CN1CCc2c(sc3c2c(=O)n(-c2ccccc2)c2nnc(SCc4ccccc4)n32)C1,"activity change, negative = inhibition",[1],-13.6%
same,Potency,[3],> 20.6 µM
Cc1ccccc1-c1nn2c(-c3ccccc3)nnc2s1,"activity change, negative = inhibition",[1],-18%
same,Potency,[3],> 20.6 µM
CC(C)(C)c1nnc2sc(SCC(=O)c3ccccc3)nn2c1=O,"activity change, negative = inhibition",[1],2.49%
same,Potency,[3],> 20.6 µM
CSc1nc2sc3c(c2c2nnnn12)CCCC3,"activity change, negative = inhibition",[1],19.7%
same,Potency,[3],> 20.6 µM
CCN1CCN(c2nc3c(C)cccn3c(=O)c2/C=C(\C#N)S(=O)(=O)c2ccc(C)cc2)CC1,"activity change, negative = inhibition",[1],6.19%
same,Potency,[3],> 20.6 µM
COCCNC(=O)c1c(N)n(/N=C/c2cccs2)c2nc3ccccc3nc12,"activity change, negative = inhibition",[1],-0.395%
same,"activity, negative = inhibition",[2],19.9%
same,Potency,[3],> 20.6 µM
same,Potency,[8],10 µM (active)
Cn1c(N2CCOCC2)nc2c1c(=O)n(Cc1ccc(Cl)c(Cl)c1)c(=O)n2C,"activity change, negative = inhibition",[1],-18.7%
same,Potency,[3],> 20.6 µM
CCCSc1nnc(NC(=O)Nc2ccc(F)cc2)s1,"activity change, negative = inhibition",[1],-11.2%
same,Potency,[3],> 20.6 µM
N#CC1=C(N)OC2=C(C(=O)CCC2)[C@]12C(=O)N(CC(N)=O)c1ccccc12,"activity change, negative = inhibition",[1],12%
same,"activity, negative = inhibition",[2],1.02%
same,Potency,[3],> 20.6 µM
same,activation,[8],-22.1%
COc1cccc(/C(O)=C2/C(=O)C(=O)N(CCCN(C)C)C2c2cccc(Cl)c2)c1 (configuration not stated),"activity change, negative = inhibition",[1],5.09%
same,"activity, negative = inhibition",[2],5.04%
same,Potency,[3],> 20.6 µM
same,activation,[8],9.88%
Oc1oc(-c2ccco2)nc1C=Nc1cccc(Cl)c1,"activity change, negative = inhibition",[1],-27%
same,Potency,[3],> 20.6 µM
CCCc1cc(-c2nc(N)ncc2-c2ccc3c(c2)OCCCO3)c(O)cc1OC,"activity change, negative = inhibition",[1],-29.1%
same,Potency,[3],> 20.6 µM
CCCCCNC(=O)c1c(N)n(/N=C/c2ccco2)c2nc3ccccc3nc12,"activity change, negative = inhibition",[1],20.3%
same,"activity, negative = inhibition",[2],28.5%
same,Potency,[3],> 20.6 µM
same,Potency,[8],7.94 µM (active)
CCc1ccc(-c2cn3nc(C)c(C)nc3n2)cc1,"activity change, negative = inhibition",[1],0.521%
same,"activity, negative = inhibition",[2],11.8%
same,Potency,[3],> 20.6 µM
same,Potency,[8],10 µM (active)
CC(C)(C)c1cc(-c2ccco2)c(C#N)c(SCC#N)n1,"activity change, negative = inhibition",[1],28.8%
same,Potency,[3],> 20.6 µM
CC(C)(C)C1CCC2(CC1)C(C#N)=C(SCC(=O)Nc1ccccc1)NC(=O)C2C#N (configuration not stated),"activity change, negative = inhibition",[1],-1.12%
same,Potency,[3],> 20.6 µM
